Where a name gives a salt, the structure may show the parent alone.
System: OCI-AML2
Assay: cell viability relative to vehicle control; higher = less cytotoxic
Conditions: 10 µM; SRSF2 genotype: wt/wt
How it was run: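 Four leukaemia lines, as CRISPR-edited mutant clones and isogenic wild-type clones, were tested against Selleck bioactive, kinase and epigenetic probe libraries after removal of identity-inconsistent compounds. Cells were exposed to a single 10 µM dose for 48 h, and CellTiter-Glo luminescence was then read. Viability was calculated relative to the on-plate vehicle control.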

Row | SMILES | cell viability
1 | CC1=CC(=O)CC(C)(C)C1=O [Ketoisophorone] | 108%
2 | CN1CCc2c(c3ccccc3n2Cc2ccc(C(=O)NO)cc2)C1 [Tubastatin A hydrochloride] | 49.9%
3 | CCC[C@@H]1C[C@@H](C(=O)N[C@@H]([C@H]2O[C@H](SC)[C@H](O)[C@@H](O)[C@H]2O)[C@@H](C)O)N(C)C1 [Lincomycin hydrochloride (Lincocin)] | 93.9%
4 | COc1cc2c(cc1OC)-c1cc3ccc(OC)c(OC)c3c[n+]1CC2 [Palmatine chloride] | 80.9%
5 | COc1ccc(C(=O)CC2(O)C(=O)Nc3c(Cl)ccc(Cl)c32)cc1 (stereo not given) | 10.3%
6 | CCNC(=O)Nc1ccc(-c2nc(N3CCOC[C@@H]3C)c3c(n2)C(C)(C)S(=O)(=O)C3)cc1 | 32%
7 | C=C[C@]1(C)C[C@@H](OC(=O)CSCCN(CC)CC)[C@]2(C)[C@H](C)CC[C@]3(CCC(=O)[C@H]32)[C@@H](C)[C@@H]1O [Tiamulin] | 79.5%
8 | Oc1ccc(Nc2nc(-c3ccc(Cl)cc3)cs2)cc1 | 42.1%
9 | CCC1=C[C@@H]2CN(C1)Cc1c([nH]c3ccccc13)[C@@](C(=O)OC)(c1cc3c(cc1OC)N(C)[C@H]1[C@@](O)(C(=O)OC)[C@H](OC(C)=O)[C@]4(CC)C=CCN5CC[C@]31[C@@H]54)C2 [Vinorelbine Tartrate] | 3.83%
10 | COc1cc(O)c(C(=O)c2ccccc2)cc1S(=O)(=O)O [Sulisobenzone] | 104%
